Measured values from PubChem BioAssay (NCATS).
Records with an inconclusive call do not appear. Calls of active or inactive are those of the source. The call rests on the fitted dose curve; in most records, active means well fitted curve in the direction sought with a large enough effect; inconclusive means small, poorly fitted or top-dose-only effect, or another doubt; inactive means no such curve, though single readings can be large; an effect the other way counts as inactive or inconclusive.

Tests used:
[1] = HEK293 24hr Apoptosis Induction qHTS against the NCATS CANVASS Library (AID 1347359)
How it was run: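 Caspase-3/7 activation measured as luminescence from the DEVD-based Caspase-Glo reagent, 15 min at room temperature, following 24-hour compound treatment of HEK293 cells.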

[2] = HPAF-II 18hr Apoptosis Induction qHTS against the NCATS CANVASS Library (AID 1347360)
How it was run: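 Apoptosis was scored as caspase-3/7 activity in HPAF-II pancreatic cancer cells treated 18 hours with an 11-point concentration series.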

[3] = HEK293 12hr Apoptosis Induction qHTS against the NCATS CANVASS Library (AID 1347361)
How it was run: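 Apoptosis in HEK293 was scored as caspase-3/7 luminescence following 12 h treatment with a compound concentration series in qHTS format.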

[4] = test system: NAD(P)H diaphorase (Clostridium kluyveri); experiment: Diaphorse counterscreen qHTS: Assay Interference Panel against the NCATS CANVASS Library (AID 1347362)
How it was run: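 Counterscreen for coupling-enzyme interference: resorufin fluorescence from resazurin/NADH turnover, read after 5 min at room temperature. Compounds were tested over an 11-point series after 15 min dark preincubation with diaphorase in PBS-Tween.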

[5] = target: Luciferin 4-monooxygenase (Photinus pyralis) (UniProt P08659); experiment: Firefly luciferase counterscreen qHTS: Assay Interference Panel against the NCATS CANVASS Library (AID 1347363)
How it was run: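 Luminescence inhibition readout: compounds (11-point qHTS) sat 15 min at room temperature with substrate mix (0.013 mM luciferin and ATP), then firefly luciferase was added and signal read 5 min later.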

[6] = KB-8-5-11 Cancer Cell Toxicity qHTS against the NCATS CANVASS Library (AID 1347364); conditions: KB-8-5-11 MDR cells viability, CellTiter-Glo, 72 h; at 46.1 µM (top of the series); further: nearly all actives have a fitted effect of over 75% in size
How it was run: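 Terse: KB-8-5-11, 500 cells/well, 72 hr, 37C/5% CO2, 11-pt titration, CellTiter-Glo readout; confirmatory runs ± 1uM tariquidar in medium.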

[7] = SDT Cancer Cell Toxicity qHTS against the NCATS CANVASS Library (AID 1347365); conditions: SDT dog glioma viability, ATP luminescence, 72 h; at 46.1 µM (top of the series); further: nearly all actives have a fitted effect of over 60% in size
How it was run: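 Cytotoxicity is measured from cellular ATP: compounds in an 11-point concentration series are pinned onto SDT cells, incubated 72 hr at 37C, then CellTiterGlo is added and luminescence read.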

[8] = KB-3-1 Cancer Cell Toxicity qHTS against the NCATS CANVASS Library (AID 1347366); further: nearly all actives have a fitted effect of over 75% in size
How it was run: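 Seed KB-3-1 cells at 500/well in DMEM with 10% FBS, add compounds, incubate 72 hr at 37C and 5% CO2, then add CellTiter-Glo and read luminescence after 10 minutes.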

[9] = qHTS for ATAD5 Agonist screened against the NCATS CANVASS Library (AID 1347367);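 further: luciferase reporter driven by ATAD5 which rises upon DNA damage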
How it was run: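 Step one plated reporter cells and let them acclimate 5hr. Step two pinned compounds with MMS as positive and 0.46% DMSO as negative control. After 16hr incubation, fluorescence viability then luminescence were read.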

[10] = G06 Cancer Cell Toxicity qHTS against the NCATS CANVASS Library (AID 1347368); conditions: G06 dog glioma cells, viability ATP luminescence, 72 h; at 46.1 µM (top of the series); further: nearly all actives have a fitted effect of over 60% in size
How it was run: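 Cells were plated at 500 per well, then compounds were added over an 11-point range. After 72 hr at 37C, CellTiterGlo was added and luminescence measured as ATP content.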

[11] = MCF7 Cancer Cell Toxicity qHTS against the NCATS CANVASS Library (AID 1347369)
How it was run: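 Cytotoxicity is measured by ATP content: MCF7 cells at 500 per well receive an 11-point compound series and, after 72 hr at 37C, are lysed with CellTiterGlo for luminescence.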

[12] = qHTS for ATAD5 Antagonist screened against the NCATS CANVASS Library (AID 1347370);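 further: HEK293T cells carrying an ATAD5 luciferase reporter co-treated with 10 µM 5-fluorouridine; nearly all actives have a fitted effect of over 65% in size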
How it was run: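 Compounds (11-point) co-dosed with 10 µM 5-FUrd for 16 h at 37 °C onto HEK293T-ATAD5 luciferase reporter cells. Viability measured by CellTiter-Fluor fluorescence, then ATAD5 reporter signal by luminescence.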

[13] = J3T Cancer Cell Toxicity qHTS against the NCATS CANVASS Library (AID 1347371); conditions: J3T dog glioma viability, ATP luminescence, 72 h; at 46.1 µM (top of the series)
How it was run: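 Luminescence from CellTiterGlo, reporting cellular ATP, serves as the viability measure after 72 hr compound treatment of J3T canine glioma cells seeded at 500 cells/well.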

[14] = target: Nuclear receptor subfamily 1 group I member 3 (Homo sapiens) (UniProt Q14994); experiment: qHTS for Constitutive Androstane Receptor (CAR) Antagonist screened against the NCATS CANVASS Library (AID 1347372);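 further: cells stimulated with 50 nM CITCO agonist so inhibition reflects antagonism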
How it was run: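 Antagonist mode: compound added alongside 50 nM CITCO to HepG2-hCAR-CYP2B6 reporter cells, 24hr at 37C. Viability by CellTiter-Fluor fluorescence, then CAR-driven luciferase by ONE-Glo luminescence.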

[15] = target: Nuclear receptor subfamily 1 group I member 3 (Homo sapiens) (UniProt Q14994); experiment: qHTS for Constitutive Androstane Receptor (CAR) Agonist screened against the NCATS CANVASS Library (AID 1347373);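 further: every well also contained 1.5 µM PK11195 alongside the test compound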
How it was run: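 Cells were plated and allowed to attach for 4hr, then dosed with compound in an 11-point series alongside 1.5uM PK11195. After 24hr at 37C, viability was measured fluorometrically and CAR-driven CYP2B6 reporter luminescence was recorded.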

[16] = qHTS for Hypoxia signaling pathway (HIF-1) antagonists against the NCATS CANVASS Library (AID 1347374);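 further: HRE-bla ME-180 cells stimulated with cobalt chloride to stabilize HIF-1alpha; nearly all actives have a fitted effect of over 60% in size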
How it was run: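 Antagonism scored as loss of CoCl2-driven (60 uM stock added) HRE beta-lactamase signal, read by CCF4 FRET at 460/530 nm. Compounds were tested in an 11-point series on ME-180 reporter cells for 17 hrs at 37C, with parallel CellTiter-Glo cytotoxicity.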

[17] = qHTS for Hypoxia signaling pathway (HIF-1) agonists against the NCATS CANVASS Library (AID 1347375)
How it was run: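 Cells plated and rested 5 h, compounds pinned in DMSO across 11 concentrations, incubated 17 h at 37C, loaded with CCF4-AM for 2 h, fluorescence read at 460 and 530 nm, then CellTiter-Glo luminescence measured for viability and normalization.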

[18] = 10-beta competent E. coli microbial cell viability qHTS against the NCATS CANVASS Library (AID 1347376)
How it was run: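 Bacterial suspension diluted to 0.2 OD was dosed with compounds, 11-point series, then held overnight at 37C. BacTiter-Glo reagent was added, and after 20 min at room temperature ATP-dependent luminescence was measured.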

[19] = qHTS for H2AX Agonists against the NCATS CANVASS Library (AID 1347378);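 further: phospho-H2AX S139 level in CHO-K1 lysates by TR-FRET emission ratio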
How it was run: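 Following overnight seeding, CHO-K1 cells are incubated with a concentration series of compound for 3 hr at 37C (final DMSO 0.76%). Cells are then lysed, detection antibodies added, and emission ratio 665/620 nm recorded after 24 hr at room temperature.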

[20] = qHTS for Inflammasome Signaling Inhibitors: IL-1-beta AlphaLISA screen against the NCATS CANVASS Library (AID 1347379); conditions: THP-1 LPS/ATP, IL-1B AlphaLISA secretion, 16 h; at 57.5 µM (top of the series);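 further: human THP-1 cells primed with LPS then triggered with ATP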
How it was run: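 Secreted IL-1B from human THP-1 cells quantified by AlphaLISA 16 hr after compound addition (final up to 57.5 uM). A 1 hr compound pretreatment preceded inflammasome activation with 250 ng/mL LPS plus 1.25 mM ATP (final).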

Measured: outcome

Nuclear receptor subfamily 1 group I member 3 (Homo sapiens), sequence (Q14994 whole entry, looked up): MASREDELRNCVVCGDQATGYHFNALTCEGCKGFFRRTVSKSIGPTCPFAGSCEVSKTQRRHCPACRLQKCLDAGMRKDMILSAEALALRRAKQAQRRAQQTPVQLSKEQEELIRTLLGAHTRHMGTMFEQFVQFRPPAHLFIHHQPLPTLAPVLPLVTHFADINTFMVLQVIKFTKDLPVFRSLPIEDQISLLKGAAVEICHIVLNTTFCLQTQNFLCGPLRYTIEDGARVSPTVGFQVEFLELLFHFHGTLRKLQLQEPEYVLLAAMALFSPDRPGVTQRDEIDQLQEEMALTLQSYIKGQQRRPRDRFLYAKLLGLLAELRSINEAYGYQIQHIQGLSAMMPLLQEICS
Luciferin 4-monooxygenase (Photinus pyralis), sequence (P08659 whole entry, looked up): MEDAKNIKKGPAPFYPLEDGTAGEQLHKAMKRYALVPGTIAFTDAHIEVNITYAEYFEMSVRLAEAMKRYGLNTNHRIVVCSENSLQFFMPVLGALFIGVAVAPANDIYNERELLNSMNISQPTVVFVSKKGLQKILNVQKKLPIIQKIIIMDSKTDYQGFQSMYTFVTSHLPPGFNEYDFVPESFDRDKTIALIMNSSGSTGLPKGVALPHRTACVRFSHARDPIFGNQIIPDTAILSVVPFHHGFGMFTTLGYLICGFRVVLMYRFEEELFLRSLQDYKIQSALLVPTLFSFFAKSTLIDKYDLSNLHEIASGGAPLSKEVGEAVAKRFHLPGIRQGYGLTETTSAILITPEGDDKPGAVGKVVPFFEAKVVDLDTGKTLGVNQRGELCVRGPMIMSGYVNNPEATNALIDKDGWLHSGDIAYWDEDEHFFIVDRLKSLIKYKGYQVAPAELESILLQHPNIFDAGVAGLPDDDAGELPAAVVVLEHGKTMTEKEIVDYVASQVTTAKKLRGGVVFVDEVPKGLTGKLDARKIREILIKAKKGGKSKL

NCC(O)c1ccc(O)cc1 (stereo not given)
inactive: all assays above
